Source: the supplement of paper PMC11732987, “Enantioselective OTUD7B fragment discovery through chemoproteomics screening and high-throughput optimisation” (Communications Chemistry, 2025)

What was measured:
Assay in all cases: log2 ratio of Biotin-Ahx-Ub-VS probe labelling (fragment/DMSO); higher = less target engagement (more negative = stronger competition), active = hit call of the paper (q ≤ 0.05, log2 ratio ≤ -1)
Conditions in all cases: compound concentration: 200 uM; treatment time: 3 h
[1] = biological target: USP34 (UniProt Q70CQ2)
USP34, sequence (Q70CQ2 whole entry, the tested form may be a part): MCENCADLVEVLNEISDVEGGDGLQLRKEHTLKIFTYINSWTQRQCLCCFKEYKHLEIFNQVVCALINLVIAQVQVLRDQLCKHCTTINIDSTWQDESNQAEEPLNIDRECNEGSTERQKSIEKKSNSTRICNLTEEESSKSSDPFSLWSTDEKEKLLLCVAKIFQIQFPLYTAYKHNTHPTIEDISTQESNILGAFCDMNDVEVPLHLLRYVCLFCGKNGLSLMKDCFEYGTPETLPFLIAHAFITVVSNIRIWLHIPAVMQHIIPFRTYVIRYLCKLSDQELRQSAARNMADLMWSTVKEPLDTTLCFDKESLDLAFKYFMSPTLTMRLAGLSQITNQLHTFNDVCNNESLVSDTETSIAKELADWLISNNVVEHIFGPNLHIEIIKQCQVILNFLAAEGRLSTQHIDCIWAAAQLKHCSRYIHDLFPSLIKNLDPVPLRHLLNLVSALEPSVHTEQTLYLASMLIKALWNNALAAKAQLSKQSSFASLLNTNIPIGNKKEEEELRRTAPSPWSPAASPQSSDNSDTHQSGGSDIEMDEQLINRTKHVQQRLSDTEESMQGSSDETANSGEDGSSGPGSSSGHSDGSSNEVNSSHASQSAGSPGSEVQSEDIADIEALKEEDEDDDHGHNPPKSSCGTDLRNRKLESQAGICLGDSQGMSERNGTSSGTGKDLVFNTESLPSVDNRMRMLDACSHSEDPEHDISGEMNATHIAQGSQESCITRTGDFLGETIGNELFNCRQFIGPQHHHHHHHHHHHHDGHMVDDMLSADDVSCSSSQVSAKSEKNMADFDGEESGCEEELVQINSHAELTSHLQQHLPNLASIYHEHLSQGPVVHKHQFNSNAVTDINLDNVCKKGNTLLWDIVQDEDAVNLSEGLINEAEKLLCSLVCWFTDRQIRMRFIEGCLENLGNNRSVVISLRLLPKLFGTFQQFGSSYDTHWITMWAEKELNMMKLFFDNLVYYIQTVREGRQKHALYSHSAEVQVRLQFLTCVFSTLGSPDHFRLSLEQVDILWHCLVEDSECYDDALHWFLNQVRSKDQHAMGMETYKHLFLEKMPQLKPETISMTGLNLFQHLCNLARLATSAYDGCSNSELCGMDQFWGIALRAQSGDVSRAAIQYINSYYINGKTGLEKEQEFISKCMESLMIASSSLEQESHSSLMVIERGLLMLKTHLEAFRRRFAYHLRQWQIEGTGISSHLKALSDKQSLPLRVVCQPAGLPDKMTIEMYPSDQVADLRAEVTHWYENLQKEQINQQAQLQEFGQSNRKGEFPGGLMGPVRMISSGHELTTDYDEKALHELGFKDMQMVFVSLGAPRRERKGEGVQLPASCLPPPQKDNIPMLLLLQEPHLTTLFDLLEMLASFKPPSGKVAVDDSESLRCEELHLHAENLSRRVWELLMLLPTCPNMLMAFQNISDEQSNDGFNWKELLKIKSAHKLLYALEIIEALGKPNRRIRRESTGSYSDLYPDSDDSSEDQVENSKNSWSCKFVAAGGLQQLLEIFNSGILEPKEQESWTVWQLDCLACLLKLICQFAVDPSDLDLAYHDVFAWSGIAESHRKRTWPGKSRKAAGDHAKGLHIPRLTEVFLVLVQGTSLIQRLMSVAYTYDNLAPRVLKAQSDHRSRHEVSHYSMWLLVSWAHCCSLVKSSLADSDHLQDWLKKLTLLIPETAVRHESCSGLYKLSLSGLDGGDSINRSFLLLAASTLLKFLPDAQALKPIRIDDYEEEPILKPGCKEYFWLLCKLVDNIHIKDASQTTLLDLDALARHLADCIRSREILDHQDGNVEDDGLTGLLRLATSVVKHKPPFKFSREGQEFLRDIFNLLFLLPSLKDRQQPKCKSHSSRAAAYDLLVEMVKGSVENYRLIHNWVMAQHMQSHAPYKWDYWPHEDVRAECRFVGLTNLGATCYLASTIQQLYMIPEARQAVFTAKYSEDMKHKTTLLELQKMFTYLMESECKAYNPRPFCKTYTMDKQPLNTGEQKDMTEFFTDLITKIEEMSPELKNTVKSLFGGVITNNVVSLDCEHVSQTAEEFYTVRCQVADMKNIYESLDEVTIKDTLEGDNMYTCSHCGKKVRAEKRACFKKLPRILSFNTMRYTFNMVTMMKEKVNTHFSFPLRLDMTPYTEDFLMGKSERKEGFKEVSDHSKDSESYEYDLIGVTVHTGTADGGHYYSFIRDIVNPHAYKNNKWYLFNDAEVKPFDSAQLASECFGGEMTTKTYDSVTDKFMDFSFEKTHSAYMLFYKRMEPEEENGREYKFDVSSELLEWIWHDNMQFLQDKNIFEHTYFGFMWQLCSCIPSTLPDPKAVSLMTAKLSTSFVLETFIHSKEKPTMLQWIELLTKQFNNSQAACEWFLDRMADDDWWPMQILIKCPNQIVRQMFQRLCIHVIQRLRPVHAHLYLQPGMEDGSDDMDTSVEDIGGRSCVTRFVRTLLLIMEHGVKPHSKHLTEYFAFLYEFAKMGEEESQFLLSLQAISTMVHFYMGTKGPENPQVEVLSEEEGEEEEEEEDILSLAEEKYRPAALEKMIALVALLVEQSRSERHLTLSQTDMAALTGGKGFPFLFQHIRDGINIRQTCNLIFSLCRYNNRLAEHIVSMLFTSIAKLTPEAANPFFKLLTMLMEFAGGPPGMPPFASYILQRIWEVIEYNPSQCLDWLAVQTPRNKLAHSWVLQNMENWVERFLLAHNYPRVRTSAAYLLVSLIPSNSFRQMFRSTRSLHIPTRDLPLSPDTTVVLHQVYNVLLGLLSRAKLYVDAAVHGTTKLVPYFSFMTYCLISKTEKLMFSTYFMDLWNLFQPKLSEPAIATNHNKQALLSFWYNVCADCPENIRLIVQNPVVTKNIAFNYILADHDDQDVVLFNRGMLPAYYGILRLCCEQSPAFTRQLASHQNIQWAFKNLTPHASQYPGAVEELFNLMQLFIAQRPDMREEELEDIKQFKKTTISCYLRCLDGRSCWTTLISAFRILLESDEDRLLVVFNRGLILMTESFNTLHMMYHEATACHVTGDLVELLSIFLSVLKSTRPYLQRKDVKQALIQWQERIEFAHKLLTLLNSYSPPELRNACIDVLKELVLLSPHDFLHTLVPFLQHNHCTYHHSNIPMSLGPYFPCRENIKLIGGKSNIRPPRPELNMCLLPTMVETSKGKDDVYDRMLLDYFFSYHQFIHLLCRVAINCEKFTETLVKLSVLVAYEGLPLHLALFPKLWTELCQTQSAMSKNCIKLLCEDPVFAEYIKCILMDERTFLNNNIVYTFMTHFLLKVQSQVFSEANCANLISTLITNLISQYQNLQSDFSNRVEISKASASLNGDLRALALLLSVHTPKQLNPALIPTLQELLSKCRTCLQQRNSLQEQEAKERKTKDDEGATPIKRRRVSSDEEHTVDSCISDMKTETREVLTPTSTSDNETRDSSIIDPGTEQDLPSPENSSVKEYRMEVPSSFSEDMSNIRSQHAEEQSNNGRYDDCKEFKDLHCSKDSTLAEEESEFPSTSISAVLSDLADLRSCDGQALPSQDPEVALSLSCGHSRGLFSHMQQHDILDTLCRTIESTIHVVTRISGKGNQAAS
Summary of the method: (§1)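 HEK293T lysate, 495 µg per sample in Tris/CHAPS/IGEPAL buffer with protease inhibitors, was treated in triplicate with fragment at 200 µM or vehicle for 3 h and then with Biotin-Ahx-Ub-VS at 0.5 µM final for 1 h. Labelled DUBs were NeutrAvidin-enriched, digested with LysC and trypsin, and run by diaPASEF LC-MS/MS. Spectronaut label-free quantities were global-median-normalised, and values are average log2 fragment/vehicle ratios by unpaired t-test on proteins with ≥2 unique peptides.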

[2] = biological target: T1, USP36 (UniProt Q9P275)
T1 sequence (whole entry): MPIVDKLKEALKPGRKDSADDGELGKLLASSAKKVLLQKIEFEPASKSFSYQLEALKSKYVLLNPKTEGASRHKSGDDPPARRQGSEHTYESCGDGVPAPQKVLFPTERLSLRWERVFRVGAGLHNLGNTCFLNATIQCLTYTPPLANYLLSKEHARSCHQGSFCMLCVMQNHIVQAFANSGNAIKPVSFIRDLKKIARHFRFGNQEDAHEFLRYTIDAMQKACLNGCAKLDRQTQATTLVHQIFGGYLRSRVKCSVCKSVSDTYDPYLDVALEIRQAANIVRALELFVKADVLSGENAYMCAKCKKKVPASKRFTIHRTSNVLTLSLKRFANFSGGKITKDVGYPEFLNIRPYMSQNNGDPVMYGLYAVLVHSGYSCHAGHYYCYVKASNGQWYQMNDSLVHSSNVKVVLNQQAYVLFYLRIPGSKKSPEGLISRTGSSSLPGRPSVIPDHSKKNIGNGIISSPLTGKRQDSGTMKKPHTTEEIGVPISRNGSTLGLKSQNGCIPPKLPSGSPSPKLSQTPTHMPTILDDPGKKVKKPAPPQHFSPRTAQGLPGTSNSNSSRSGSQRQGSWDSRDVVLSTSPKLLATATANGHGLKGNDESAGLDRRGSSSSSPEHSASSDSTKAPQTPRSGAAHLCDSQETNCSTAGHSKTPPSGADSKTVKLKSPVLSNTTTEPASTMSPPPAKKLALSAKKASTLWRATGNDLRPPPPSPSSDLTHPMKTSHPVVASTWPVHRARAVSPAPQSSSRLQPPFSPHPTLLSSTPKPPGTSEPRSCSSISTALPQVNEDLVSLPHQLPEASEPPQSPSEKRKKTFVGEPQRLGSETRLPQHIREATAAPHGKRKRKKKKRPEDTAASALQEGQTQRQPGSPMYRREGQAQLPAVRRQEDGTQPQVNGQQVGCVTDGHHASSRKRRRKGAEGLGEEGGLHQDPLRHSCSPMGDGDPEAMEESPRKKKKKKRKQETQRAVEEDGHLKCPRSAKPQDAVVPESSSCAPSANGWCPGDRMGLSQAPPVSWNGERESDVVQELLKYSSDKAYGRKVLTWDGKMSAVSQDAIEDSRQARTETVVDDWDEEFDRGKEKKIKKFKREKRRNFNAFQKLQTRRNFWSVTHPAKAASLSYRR
Summary of the method: as §1

[3] = biological target: T2, USP38 (UniProt Q8NB14)
T2 sequence (whole entry): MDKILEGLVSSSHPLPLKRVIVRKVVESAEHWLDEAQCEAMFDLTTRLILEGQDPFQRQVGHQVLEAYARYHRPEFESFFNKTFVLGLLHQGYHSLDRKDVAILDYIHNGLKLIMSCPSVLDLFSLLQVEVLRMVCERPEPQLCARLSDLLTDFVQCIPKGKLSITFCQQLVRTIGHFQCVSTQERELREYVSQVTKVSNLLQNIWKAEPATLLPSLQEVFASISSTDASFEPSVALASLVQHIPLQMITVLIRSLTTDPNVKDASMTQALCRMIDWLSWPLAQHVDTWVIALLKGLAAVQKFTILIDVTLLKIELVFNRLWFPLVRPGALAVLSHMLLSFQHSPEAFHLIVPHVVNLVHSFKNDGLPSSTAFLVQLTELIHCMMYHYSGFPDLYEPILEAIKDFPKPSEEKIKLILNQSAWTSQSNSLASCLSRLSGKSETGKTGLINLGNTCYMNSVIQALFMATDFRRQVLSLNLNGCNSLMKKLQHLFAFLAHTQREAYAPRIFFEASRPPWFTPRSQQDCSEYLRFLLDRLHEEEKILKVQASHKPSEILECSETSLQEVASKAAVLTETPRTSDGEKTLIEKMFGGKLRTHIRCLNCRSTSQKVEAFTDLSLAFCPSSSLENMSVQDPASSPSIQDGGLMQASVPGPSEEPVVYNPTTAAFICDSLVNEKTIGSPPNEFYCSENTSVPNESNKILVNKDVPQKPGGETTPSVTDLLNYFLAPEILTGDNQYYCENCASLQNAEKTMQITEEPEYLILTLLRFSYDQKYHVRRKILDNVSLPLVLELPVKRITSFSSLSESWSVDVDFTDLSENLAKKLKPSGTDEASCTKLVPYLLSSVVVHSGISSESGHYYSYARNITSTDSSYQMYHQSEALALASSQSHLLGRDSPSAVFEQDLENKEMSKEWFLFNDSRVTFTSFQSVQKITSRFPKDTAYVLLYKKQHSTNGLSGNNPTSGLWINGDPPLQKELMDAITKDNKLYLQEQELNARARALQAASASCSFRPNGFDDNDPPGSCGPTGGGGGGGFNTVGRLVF
Summary of the method: as §1

[4] = biological target: T3, USP39 (UniProt Q53GS9)
T3 sequence (whole entry): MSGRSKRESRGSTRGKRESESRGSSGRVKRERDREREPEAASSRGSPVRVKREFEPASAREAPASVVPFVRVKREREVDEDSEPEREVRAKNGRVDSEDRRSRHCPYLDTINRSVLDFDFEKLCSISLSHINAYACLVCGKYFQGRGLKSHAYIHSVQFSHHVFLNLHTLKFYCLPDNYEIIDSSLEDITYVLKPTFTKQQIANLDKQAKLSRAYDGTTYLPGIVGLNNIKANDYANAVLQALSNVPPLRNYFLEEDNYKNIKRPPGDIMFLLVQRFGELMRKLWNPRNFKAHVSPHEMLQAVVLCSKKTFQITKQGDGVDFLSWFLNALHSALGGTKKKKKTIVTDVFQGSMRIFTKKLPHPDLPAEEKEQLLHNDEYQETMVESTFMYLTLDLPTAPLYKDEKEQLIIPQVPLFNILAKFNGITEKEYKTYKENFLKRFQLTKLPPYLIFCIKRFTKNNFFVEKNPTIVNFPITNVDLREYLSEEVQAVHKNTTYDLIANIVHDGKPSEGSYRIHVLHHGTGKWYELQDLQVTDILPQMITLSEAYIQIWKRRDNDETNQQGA
Summary of the method: as §1

[5] = biological target: T4, USP4 (UniProt Q13107)
T4 sequence (whole entry): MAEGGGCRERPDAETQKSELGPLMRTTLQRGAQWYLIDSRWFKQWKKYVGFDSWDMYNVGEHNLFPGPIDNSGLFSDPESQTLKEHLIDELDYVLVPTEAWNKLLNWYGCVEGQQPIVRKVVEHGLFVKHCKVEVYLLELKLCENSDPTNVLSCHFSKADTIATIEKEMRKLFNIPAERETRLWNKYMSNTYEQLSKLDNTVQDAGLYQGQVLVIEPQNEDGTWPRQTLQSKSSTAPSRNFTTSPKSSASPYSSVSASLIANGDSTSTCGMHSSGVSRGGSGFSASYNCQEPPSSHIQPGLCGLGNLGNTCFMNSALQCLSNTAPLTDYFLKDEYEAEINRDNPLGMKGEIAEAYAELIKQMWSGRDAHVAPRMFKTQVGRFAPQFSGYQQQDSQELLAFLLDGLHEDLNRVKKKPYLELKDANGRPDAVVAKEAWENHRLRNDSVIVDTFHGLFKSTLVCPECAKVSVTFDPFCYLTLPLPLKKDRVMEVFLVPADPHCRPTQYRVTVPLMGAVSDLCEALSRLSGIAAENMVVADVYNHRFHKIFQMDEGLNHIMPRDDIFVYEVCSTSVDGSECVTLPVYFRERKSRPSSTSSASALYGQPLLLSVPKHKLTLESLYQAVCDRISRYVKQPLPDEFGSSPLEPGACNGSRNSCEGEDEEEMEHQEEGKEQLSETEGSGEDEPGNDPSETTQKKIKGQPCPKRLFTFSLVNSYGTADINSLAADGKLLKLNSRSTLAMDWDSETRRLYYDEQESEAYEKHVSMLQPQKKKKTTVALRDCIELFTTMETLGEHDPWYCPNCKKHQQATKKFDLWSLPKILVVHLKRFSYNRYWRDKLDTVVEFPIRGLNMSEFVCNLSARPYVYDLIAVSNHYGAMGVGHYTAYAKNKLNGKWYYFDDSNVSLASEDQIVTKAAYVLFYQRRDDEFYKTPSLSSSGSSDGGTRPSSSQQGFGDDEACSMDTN
Summary of the method: as §1

Measured: log2 ratio of Biotin-Ahx-Ub-VS probe labelling

CN(C(=O)CCl)c1nc2ccccc2s1
inactive: [1] -0.279 | [2] -0.0441 | [3] -0.124 | [4] 0.31 | [5] 0.161
